Bioassay records: PubChem, Paczesny and Yang Labs, IUPUI and University of Michigan
Shown is part of a subset that was picked to be rich in hits.
ST2 IL33 inh – inhibitors of human ST2 (IL1RL1) binding to IL-33; 78,000 compounds, 2.3% hits; AlphaLISA ST2-Fc/biotin-IL-33 interaction, 1 h; inhibition, % for hits at 17 µM; Q01638; in the data active means inhibition above about 30%
Target sequence (Q01638 whole entry, looked up): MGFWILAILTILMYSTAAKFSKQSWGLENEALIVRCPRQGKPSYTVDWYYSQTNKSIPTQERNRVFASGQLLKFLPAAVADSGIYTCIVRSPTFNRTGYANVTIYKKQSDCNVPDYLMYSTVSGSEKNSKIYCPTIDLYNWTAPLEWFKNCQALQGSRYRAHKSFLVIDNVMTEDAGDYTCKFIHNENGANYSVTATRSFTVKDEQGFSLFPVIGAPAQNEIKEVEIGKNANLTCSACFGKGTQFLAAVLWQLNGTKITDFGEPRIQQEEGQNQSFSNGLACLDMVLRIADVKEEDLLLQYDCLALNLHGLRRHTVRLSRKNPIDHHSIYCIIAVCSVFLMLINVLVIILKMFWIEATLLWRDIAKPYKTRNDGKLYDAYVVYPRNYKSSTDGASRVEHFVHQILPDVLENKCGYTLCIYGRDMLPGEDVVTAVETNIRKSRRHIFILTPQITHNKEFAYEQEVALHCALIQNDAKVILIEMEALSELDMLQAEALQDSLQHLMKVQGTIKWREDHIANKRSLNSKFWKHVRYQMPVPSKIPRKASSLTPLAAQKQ
* = called active by the depositor; i = inactive; ! = a repeat was not active.

SMILES	ST2 IL33 inh
COC(=O)C1C(=O)C2=C(CC1C)NC(C)=C(C(=O)OC1CCCCCC1)C2c1ccc(O)cc1 (stereo not drawn)	i
CC1(C)CC(Nc2ccc(C(=O)NCCCc3ccccn3)cn2)CCO1 (stereo not drawn)	i
Fc1ccc(C2Nc3ccc(Cl)cc3C3C=CCC32)cc1 (stereo not drawn)	i
COc1ccc2c(=O)c(-c3ccccc3Cl)c(C(F)(F)F)oc2c1	i
COc1ccc(-n2nc3c(c2NC(=O)C2(c4ccc(Cl)cc4)CCCC2)CS(=O)C3)cc1 (stereo not drawn)	i
Cc1nn(C)c(C)c1CN(C(=O)c1ccc(=O)n(C)c1)C(C)C	i
CN1CCN2CCN(S(=O)(=O)N3CCCCC3)CC2C1=O (stereo not drawn)	i
Cc1cc(C)n(CCNC(=O)COc2c(C)ccc(C)c2C)c(=O)n1	i
C[C@@H](C(=O)NCc1cccnc1Oc1ccc(F)cc1F)n1cnnn1	i
Cc1cccc(Nc2nc(C)[nH]c2[N+](=O)[O-])c1	i
CCOc1ccc(/C=C2\N=C(c3cccc(I)c3)OC2=O)cc1	i
CN(C)c1ccc(/C=c2\sc3nc4ccccc4n3c2=O)cc1	i
O=C(c1ccc(N2CCC(NCC3(N4CCOCC4)CCCC3)CC2)cc1)N1CCCC(O)C1 (stereo not drawn)	31%*
COC(=O)[C@@H]1Cc2ncn(C(C)C)c2CN1S(=O)(=O)c1ccc(OC)cc1	i
CN1C[C@@H](NC(=O)c2ccc(F)cc2)C[C@H]1c1nc(-c2ccccc2)no1	i
Cc1cccc(C2=N/C(=C\c3sccc3C)C(=O)O2)c1	37%*
O=C(Nc1ccncc1)c1ccc(Cl)cc1Cl	i
O=C(Cn1cnc2c(cnn2-c2ccc(F)cc2)c1=O)N1CCOCC1	i
COc1ccc2cc3cc(C(=O)NCCCN4CCN(C)CC4)oc3nc2c1	i
CCOc1ccccc1Nc1cc(C)nc2ccc(OC)cc12	i
COc1ccc(CNC(=O)C[C@@H]2CCNC[C@@H]2Cc2cc(-c3ccc(C(C)(C)C)cc3)on2)cc1	47%*
O=C(Cn1cnc2c(cnn2-c2ccccc2)c1=O)Nc1ccc2c(c1)OCCO2	i
Clc1ccc(-c2ncnn2-c2ccc(Br)cc2)cc1	33%*!
COc1ccc2cc(-c3[nH]ncc3CN3CCN(c4ccc(Cl)cn4)CC3)ccc2c1	i
CCC(C)c1ccc(NC(=O)c2ccccc2[N+](=O)[O-])cc1 (stereo not drawn)	i
SMILES	ST2 IL33 inh
CC(C(=O)NC1CCCC1)N(c1ccccc1)S(C)(=O)=O (stereo not drawn)	i
Cc1noc(C)c1S(=O)(=O)N1CCc2ccccc21	i
COc1ccc(-c2nn(-c3ccccc3C)cc2CNCCN2CCOC2=O)cc1F	i
CCc1ccc(OCC(=O)Nc2ccc(N3CCN(C(C)=O)CC3)cc2)cc1	i
O=C(O)CCCC(=O)Nc1ccc(C(=O)O)cc1	i
COc1ccc2cc3cc(C(=O)N4CCC(N5CCCCC5)CC4)oc3nc2c1	i
Nc1nnc(-c2ccccc2)o1	i
O=C(COc1ccc(Br)cc1)Nc1ccc(F)cc1	39%*
COc1ccc(OC)c(/C=C2/C=C(c3cc(OC)ccc3OC)OC2=O)c1	41%*
O=[N+]([O-])c1cc(C=Nc2ccc(-c3nc4ncccc4o3)cc2)ccc1Cl	i
Cc1cc(Nc2ccc(O)cc2)c2cc(Cl)ccc2n1	i
Cc1cc(Br)ccc1NC(=O)C1CCN(S(=O)(=O)c2cccs2)CC1	i
COc1ccc(C2=NNC(c3ccccc3)C2)c(O)c1 (stereo not drawn)	i
O=C(Nc1ccc(Nc2ccccc2)cc1)c1ccc(Cl)cc1[N+](=O)[O-]	43%*
CCOC(=O)c1cccnc1-c1cc(OC)ccc1F	i
COc1ccc(-n2c(=O)[nH]c3cc(C(=O)O)ccc3c2=O)cc1OC	i
COc1ccccc1C=C1C(=O)OC(C)(c2ccccc2)OC1=O (stereo not drawn)	i
CC(=O)Oc1c(C)cc(CNC(C)Cn2cccn2)cc1C (stereo not drawn)	i
CC(NC(=O)c1ccc(Cl)cc1)c1ccccc1 (stereo not drawn)	i
CCCCOc1ccc(C(=O)Nc2ccc(OCC)cc2[N+](=O)[O-])cc1	i
COc1ccccc1N1CCN(C2CCC(C)C2)CC1 (stereo not drawn)	i
O=C1c2ccccc2C(=O)C1c1nc2ccccc2[nH]1	i
COc1ccc(/C=C2\SC(N3CCCC3)=NC2=O)cc1OC	i
CC(C)CNC(=O)c1cc(-c2ccc(Cl)c(Cl)c2)on1	i
COc1ccc(C2C(C#N)=C(N)OC3=C2C(=O)CC(c2ccccc2)C3)cc1 (stereo not drawn)	i
SMILES	ST2 IL33 inh
CCCc1cn(C2CCN(C3CCN(Cc4ccccc4)CC3)CC2)nn1	i
COc1cccc(NC(=O)N[C@H]2[C@H](O)[C@@H](N3CCCC3)[C@@H]3OC[C@H]2O3)c1	47%*
CN1c2ccccc2N(C)C1c1ccc2c(c1)OCO2	i
COC(=O)c1ccc(N2C(=O)CC(N3CCN(Cc4ccc(Cl)cc4)CC3)C2=O)cc1 (stereo not drawn)	i
O=C(O)/C=C1\NC(=O)c2ccccc21	i
Cn1c2c(c(=O)[nH]c1=O)C(c1ccc([N+](=O)[O-])o1)C1=C(N2)c2ccccc2C1=O (stereo not drawn)	i
C=C(C)CC(Nc1ccc(OC)cc1)c1ccco1 (stereo not drawn)	37%*
Cn1c(=O)c(N)c2c3c(cccc31)C(=O)c1ccccc1-2	31%*
CC1(C)OC2c3ccccc3OC3(C)CCC1CC23 (stereo not drawn)	i
NS(=O)(=O)c1cc2c(cc1Cl)NC([C@@H]1C[C@H]3C=C[C@@H]1C3)NS2(=O)=O (stereo partly drawn)	i
COc1c(Sc2ccc([N+](=O)[O-])cc2)c(C)nn1-c1ccccc1	30%*
Nc1nnc(SCC(=O)NC(CF)Cc2ccccc2)s1 (stereo not drawn)	i
N#CCOc1nc(N2CCCCC2)nc(N2CCCCC2)n1	i
O=C(CN1C(=O)S/C(=C/c2ccccc2)C1=O)Nc1ccccc1Cl	i
CC1=C(C(=O)OCCOc2ccccc2)C(c2ccc(C)o2)C2=C(CCCC2=O)N1 (stereo not drawn)	i
COc1ccc(C(=O)ON=C2C(C)=CC(=O)C=C2C)cc1	52%*
CC(C)Cn1cnc2c(N)nc3ccccc3c21	41%*
C#CCCCCCCCCCCCC(CC(O)CO)OC(C)=O (stereo not drawn)	i
COc1ccc2oc(=O)c(NC(=O)/C=C/c3ccc(Cl)cc3Cl)cc2c1	i
COc1ccc(NS(=O)(=O)c2ccc(NS(=O)(=O)c3ccc(C)cc3)cc2)cc1	i
Cc1cc(OCC(=O)N(C)c2ccccc2)ccc1Cl	i
C=CCOc1ccc(/C=c2\sc3ncnn3c2=O)cc1	i
COc1cccc(CNc2ccc3c(c2)ncn3C)c1O	i
CC(=O)Nc1ccc(NC2=CC(=NS(=O)(=O)c3ccc(C)cc3)c3ccccc3C2=O)cc1	48%*
Cc1ccc(OCC(=O)O/N=C(/N)Cc2ccc(Cl)cc2)cc1	i
Cc1ccc(C)n1-c1ccc(OCC(=O)O)cc1	64%*
CCc1cnc(C)nc1N1CCCC(C(=O)c2ccc(C(F)(F)F)cc2)C1 (stereo not drawn)	i
